Measured values from PubChem BioAssay AID1159580 (chemical genetic matrix, 2015).
Among all 5,500 compounds or so, about 2,000 (36%) were called active. Another 18% or so got no clear call; they are omitted. Rule as the data show it: active = normalized growth mostly below about 0.91 (no sharp cut-off); inconclusive = no clear call, values can overlap the other calls; inactive = mostly above about 0.92. The list shows a part of the results.

Assay: chemical genetic growth profiling, strain panel (AID 1159580);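 also: tested at 20 µM; growth read once vehicle control cultures reached saturation at 30 °C; 1 = growth at the plate median or of vehicle wells; lower values mean less growth of the strain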
Conditions: S. cerevisiae deletion strains, growth OD

Measured: normalized growth

CC1=NS(=O)(=O)c2cc(Cl)ccc2N1
inactive: locus YAL021C, strain ccr4, hits give low values 0.919 | locus YAL026C, strain drs2, hits give low values 0.972 | locus YAL030W, strain snc1, hits give low values 0.987 | locus YAL040C, strain CLN3, hits give low values 1 | locus YBL061C, strain skt5, hits give low values 0.984 | locus YBR009C, strain hhf1, hits give low values 0.984 | locus YBR023C, strain chs3, hits give low values 0.971 | locus YBR171W, strain sec66, hits give low values 0.972 | locus YBR231C, strain swc5, hits give low values 0.995 | locus YBR279W, strain paf1, hits give low values 0.952 | locus YCL011C, strain gbp2, hits give low values 0.985 | locus YCL016C, strain dcc1, hits give low values 0.976 | locus YCL061C, strain MRC1 (second series), hits give low values 0.995 | locus YCL069W, strain vba3, hits give low values 0.967 | locus YCR088W, strain abp1, hits give low values 0.971 | locus YDL005C, strain med2, hits give low values 0.972 | locus YDL040C, strain nat1, hits give low values 0.958 | locus YDR001C, strain nth1, hits give low values 0.967 | locus YDR069C, strain doa4, hits give low values 0.937 | locus YDR137W, strain rgp1, hits give low values 0.957 | locus YDR150W, strain NUM1, hits give low values 1.01 | locus YDR159W, strain sac3, hits give low values 0.936 | locus YDR195W, strain ref2 0.899 | locus YDR297W, strain sur2, hits give low values 0.974 | locus YDR334W, strain swr1, hits give low values 0.936 | locus YDR335W, strain msn5, hits give low values 0.971 | locus YDR363W, strain ESC2, hits give low values 0.973 | locus YDR392W, strain spt3, hits give low values 0.971 | locus YEL003W, strain gim4, hits give low values 0.984 | locus YEL037C, strain rad23, hits give low values 0.944 | locus YEL061C, strain CIN8 (second series), hits give low values 0.972 | locus YER002W, strain NOP16, hits give low values 0.999 | locus YER015W, strain faa2, hits give low values 0.971 | locus YER016W, strain bim1, hits give low values 0.963 | locus YER111C, strain swi4, hits give low values 0.99 | locus YER155C, strain BEM2 (second series), hits give low values 0.994 | locus YFR010W, strain ubp6, hits give low values 0.946 | locus YGL167C, strain pmr1, hits give low values 0.95 | locus YGL173C, strain kem1, hits give low values 0.995 | locus YGL227W, strain vid30, hits give low values 0.967 | locus YGL240W, strain doc1, hits give low values 0.953 | locus YGL253W, strain hxk2, hits give low values 0.951 | locus YGR078C, strain PAC10, hits give low values 1.01 | locus YHR013C, strain ard1, hits give low values 0.925 | locus YHR027C, strain rpn1, hits give low values 0.977 | locus YHR030C, strain SLT2, hits give low values 0.96 | locus YHR079C, strain IRE1, hits give low values 0.969 | locus YHR142W, strain chs7, hits give low values 0.948 | locus YJL092W, strain hpr5, hits give low values 0.986 | locus YJL095W, strain BCK1 (second series), hits give low values 0.961 | locus YJL095W, strain BCK1, hits give low values 0.974 | locus YJL115W, strain asf1, hits give low values 0.948 | locus YJL129C, strain trk1, hits give low values 0.975 | locus YJL154C, strain vps35, hits give low values 0.989 | locus YJL164C, strain tpk1, hits give low values 0.977 | locus YJL166W, strain qcr8, hits give low values 0.963 | locus YJL187C, strain SWE1, hits give low values 0.979 | locus YJR066W, strain TOR1, hits give low values 0.948 | locus YJR075W, strain HOC1, hits give low values 0.991 | locus YKL160W, strain elf1, hits give low values 0.981 | locus YKR026C, strain gcn3, hits give low values 0.958 | locus YKR091W, strain srl3, hits give low values 0.969 | locus YLL001W, strain dnm1, hits give low values 0.969 | locus YLL026W, hits give low values 0.985 | locus YLL041C, strain sdh2, hits give low values 0.981 | locus YLR027C, strain aat2, hits give low values 0.975 | locus YLR113W, strain HOG1, hits give low values 0.951 | locus YLR221C, strain rsa3, hits give low values 0.986 | locus YLR258W, strain gsy2, hits give low values 0.971 | locus YLR262C, strain YPT6 (second series), hits give low values 0.961 | locus YLR320W, strain mms22, hits give low values 0.971 | locus YLR342W, strain FKS1, hits give low values 0.992 | locus YLR357W, strain rsc2, hits give low values 0.944 | locus YLR370C, strain arc18, hits give low values 0.963 | locus YLR384C, strain iki3, hits give low values 0.984 | locus YML120C, strain ndi1, hits give low values 0.98 | locus YMR058W, strain fet3, hits give low values 0.97 | locus YMR125W, strain sto1, hits give low values 0.955 | locus YMR129W, hits give low values 0.955 | locus YMR205C, strain PFK2, hits give low values 0.966 | locus YMR231W, strain pep5, hits give low values 0.963 | locus YMR307W, strain GAS1, hits give low values 0.993 | locus YNL071W, strain lat1, hits give low values 0.949 | locus YNL175C, strain NOP13, hits give low values 1 | locus YNL183C, strain NPR1, hits give low values 0.906 | locus YNL197C, strain WHI3, hits give low values 0.996 | locus YNL209W, strain ssb2, hits give low values 0.979 | locus YNL224C, strain SQS1, hits give low values 1 | locus YNL248C, strain rpa49, hits give low values 0.998 | locus YNL322C, strain KRE1 (second series), hits give low values 0.966 | locus YNL322C, strain KRE1, hits give low values 0.953 | locus YNR049C, strain mso1, hits give low values 0.974 | locus YOR001W, strain rrp6, hits give low values 0.958 | locus YOR070C, strain gyp1, hits give low values 0.99 | locus YOR080W, strain dia2, hits give low values 0.942 | locus YOR083W, strain WHI5 (second series), hits give low values 1.02 | locus YOR083W, strain WHI5, hits give low values 0.958 | locus YOR106W, strain vam3, hits give low values 0.983 | locus YOR231W, strain MKK1, hits give low values 0.978 | locus YOR265W, strain rbl2, hits give low values 0.975 | locus YOR270C, strain vph1, hits give low values 0.888 | locus YOR290C, strain snf2, hits give low values 0.965 | locus YPL051W, strain arl3, hits give low values 0.994 | locus YPL055C, strain LGE1, hits give low values 0.987 | locus YPL078C, strain atp4, hits give low values 0.985 | locus YPL106C, strain sse1, hits give low values 0.92 | locus YPL240C, strain hsp82, hits give low values 0.967 | locus YPL241C, strain CIN2, hits give low values 0.992 | locus YPL256C, strain CLN2, hits give low values 0.97
